Bioassay records (PubChem BioAssay)
Sampled rows, rich in hits. Any-hit rate of the full collection: about 1.6%.
NSD2 HMT inh = NSD2 histone methyltransferase inhibitors, primary screen, biochemical, AlphaScreen, single concentration, set 2. Histone-lysine N-methyltransferase NSD2 (Homo sapiens), O96028. NSD2 peptide methylation, 120 min. inhibition, % at 12.5 µM. 310,000 compounds, 0.54% hits; in the data active = inhibition above about 50%
SIRT5 block = SIRT5 desuccinylase inhibitors, primary screen, biochemical, fluorescence imaging, single point, set 5; inhibition, % at 15 µM; 330,000 compounds, 1.1% hits; Purified SirT5, succinyl-peptide AMC, trypsin-coupled fluorescence; NAD-dependent protein deacylase sirtuin-5, mitochondrial (Homo sapiens), Q9NXA8; AID 652115, 2013; in the data active = inhibition above about 15%
Target sequence (Q9NXA8 whole entry, looked up): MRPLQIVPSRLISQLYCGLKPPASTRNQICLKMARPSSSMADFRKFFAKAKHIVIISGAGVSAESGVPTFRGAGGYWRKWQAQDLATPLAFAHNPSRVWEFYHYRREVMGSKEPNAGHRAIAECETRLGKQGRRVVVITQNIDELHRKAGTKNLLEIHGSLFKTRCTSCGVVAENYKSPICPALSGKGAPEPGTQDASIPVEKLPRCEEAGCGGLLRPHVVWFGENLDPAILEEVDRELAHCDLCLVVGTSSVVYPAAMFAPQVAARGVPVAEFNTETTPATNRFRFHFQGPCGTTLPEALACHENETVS
SUMO HTRF inh = inhibitors of in vitro SUMOylation cascade, primary screen, biochemical, HTRF, uHTS | SUMO-conjugating enzyme UBC9 (Homo sapiens), P63279 | HTRF SUMOylation assay, SAE1/SAE2 + UBC9 | inhibition, % at 35 µM | 290,000 compounds, 0.36% hits; in the data active = inhibition above about 50%, passing the limit was not always enough
Casp6 inh = human caspase-6 inhibitors, primary screen, biochemical, VEID-R110 fluorescence, single point, set 2; P55212; AID 686996, 2013; purified caspase-6, Z-VEID-R110 cleavage fluorescence; inhibition, % at 12.5 µM; 350,000 compounds, 0.53% hits;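 active = mean inhibition across replicates at least about 35%, with every replicate also reaching that limit, limit read from the data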;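 note: 0% = median of neutral control wells and 100% = no fluorescence left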
Target sequence (P55212 24-179 limits assumed): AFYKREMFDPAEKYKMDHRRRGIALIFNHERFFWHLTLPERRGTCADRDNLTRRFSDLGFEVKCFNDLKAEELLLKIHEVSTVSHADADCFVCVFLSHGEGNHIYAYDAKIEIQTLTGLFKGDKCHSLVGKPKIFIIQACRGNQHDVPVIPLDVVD
Target sequence (P55212 194-293 limits assumed): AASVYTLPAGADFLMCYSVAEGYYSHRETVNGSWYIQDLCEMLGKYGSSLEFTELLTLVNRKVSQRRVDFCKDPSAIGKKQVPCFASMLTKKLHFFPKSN
* = called active by the depositor; / = not tested or not shown.

SMILES	NSD2 HMT inh	SIRT5 block	SUMO HTRF inh	Casp6 inh
O=[N+]([O-])c1cc(/C=N/Nc2nc3ccccc3[nH]2)c(O)cc1O	17	10	-64	61*
CCC(=O)c1ccc(OCC(=O)OCC(=O)c2c(N)n(C)c(=O)n(C)c2=O)cc1	-1	-3	/	-1
C[C@@H]1CCCCO[C@@H](CN(C)S(=O)(=O)c2ccc(F)cc2)[C@H](C)CN([C@H](C)CO)C(=O)c2cc(NS(=O)(=O)c3ccccc3)ccc2O1	/	16*	/	0
CN(C)CC(=O)N[C@@H]1C[C@@H]2O[C@H](CO)CC[C@@H]2O[C@@H]1CCc1ccc(C2=CCCCC2)cc1	/	-3	/	/
Cc1cccc(NC(=O)Cn2nnc(-c3cccs3)n2)c1C	-2	25*	1	-1
Cc1noc(C)c1NC(=O)Nc1ccc2c(c1)C(=O)N([C@@H](C)CO)C[C@H](C)[C@@H](CN(C)Cc1ccc(Cl)c(Cl)c1)OCCCC[C@H](C)O2	/	15*	/	-3
C[C@@H]1CN([C@@H](C)CO)C(=O)c2cccc(NC(=O)c3cnccn3)c2O[C@@H]1CN(C)CC1CCCCC1	/	/	/	-3
Cc1nnc(C)c2c(C)n(/N=C/c3cc(Br)ccc3O)c(C)c12	9	/	/	/
COc1ccc(NS(=O)(=O)c2cc(NC(=O)c3ccccc3)ccc2N2CCOCC2)cc1	-4	-2	/	1
CNCc1ccccc1Sc1cc(O)ccc1O	50	/	16	/
C[C@@H]1CN([C@@H](C)CO)S(=O)(=O)c2ccc(C#Cc3ccccn3)cc2O[C@@H]1CN(C)CC1CC1	/	-2	/	1
COc1ccc(C(=O)Nc2ccc3ccccc3c2)c(OC)c1	-6	-7	0	43*
O=C(Cc1cccnc1)N1CC(=O)N2[C@H](C1)[C@H](c1ccc(C3=CCCC3)cc1)[C@@H]2CO	/	1	/	2
CCOC(=O)c1c(C)c(C(=O)NCc2ccc(OC)cc2)c(C)n1C	2	1	10	48*
O=C(/C=C/c1ccco1)NC(=S)Nc1cccc(C(=O)O)c1	40	22*	34	36*
CC(C)CC#Cc1ccc2c(c1)O[C@H](CN(C)S(=O)(=O)c1cccc(F)c1)[C@H](C)CN([C@H](C)CO)S2(=O)=O	/	21*	/	2
C[C@@H]1CN([C@@H](C)CO)C(=O)c2cc(NS(=O)(=O)c3ccc(Cl)cc3)ccc2O[C@@H](C)CCCCO[C@@H]1CN(C)Cc1ccc2c(c1)OCO2	/	16*	/	-3
C[C@@H]1CN([C@H](C)CO)C(=O)c2cc(-c3ccc(C#N)cc3)cnc2O[C@H]1CN(C)CC1CCCC1	/	-15	/	-1
Cc1nnc(-c2ccc(Cl)cc2)nc1NCCN(C)C	3	18*	8	-5
C[C@H](CO)N1C[C@H](C)[C@@H](CN(C)C(=O)C2CC2)Oc2cc(C#Cc3ccccn3)ccc2S1(=O)=O	/	2	/	1
C[C@H](CO)N1C[C@H](C)[C@@H](CN(C)C(=O)Nc2ccccc2)Oc2c(NS(=O)(=O)c3cccs3)cccc2C1=O	/	24*	/	-1
CCn1c(C)nc2cc(C(=O)N/N=C/c3cccc(OC)c3O)ccc21	0	-1	-6	-7
CCOC(=O)c1ccc2c(c1)C1C=CCC1C(C(=O)O)N2 (configuration not stated)	/	/	60*	/
Cc1cc(C)n(-c2nnc(C)n2/N=C/c2ccc(O)cc2)n1	-1	18*	-3	1
O=C(O)CSc1c(O)c2ccccc2[nH]c1=O	-2	2	13	2
SMILES	NSD2 HMT inh	SIRT5 block	SUMO HTRF inh	Casp6 inh
Nc1ccc(-n2cnc3cc([N+](=O)[O-])ccc32)cc1	-1	/	7	/
Cc1oc(-c2ccc(Cl)cc2)cc1-c1nn2c(-c3ccoc3C)nnc2s1	20	/	60*	/
O=C(/C=C/c1ccccc1)C1C(=O)c2ccccc2C1=O	0	/	59*	/
CCC(=O)N(C)C[C@H]1Oc2cc(C#CC3CC3)ccc2S(=O)(=O)N([C@@H](C)CO)C[C@H]1C	/	1	/	1
CN1CCN(S(=O)(=O)c2ccc3c4c(cccc24)C(=O)N3)CC1	/	/	7	-2
Cc1cc(F)ccc1S(=O)(=O)Nc1ncnc2sccc12	0	23*	17	-2
O=C1C=C(Nc2ccccc2C(=O)O)c2ccccc2C1=O	/	3	/	89*
COc1cccc(NC(=O)Nc2ccc3c(c2)C(=O)N(C)[C@H]2CC[C@H](CC(=O)NCCc4ccccc4)O[C@@H]2CO3)c1	/	5	/	1
Cc1ccc(NC(=S)NCc2ccco2)c(C)c1	-3	80*	13	-4
Nc1nc2ccc(S(=O)(=O)N3CCCCC3)cc2s1	/	-2	11	-2
O=C(O)/C=C/C(=O)N1Cc2cc3ccccc3nc2C1	0	5	11	54*
O=C(/C=C\c1ccco1)NC(=S)Nc1ccccc1O	/	3	-2	49*
O=C(CNc1cccc2ccccc12)N/N=C/C=C/c1ccco1	2	-5	98*	3
C[C@@H]1CN([C@H](C)CO)S(=O)(=O)c2ccc(C#Cc3ccccc3)cc2O[C@H]1CN(C)C(=O)C1CC1	/	16*	/	0
O=C(O)/C(=C/c1ccco1)NC(=O)c1ccccc1	5	5	31	37*
COc1ccc(-c2c3c(nc4sc5c(=O)[nH]c(C)nc5c24)CCC3)cc1	0	/	16	/
CCCc1cn(CC[C@H]2CC[C@@H](NS(=O)(=O)c3ccc(-c4ccccc4)cc3)[C@H](CO)O2)nn1	/	1	/	-3
Cc1noc(C)c1NC(=O)N(C)C[C@H]1Oc2ncc(/C=C/c3ccccc3)cc2C(=O)N([C@H](C)CO)C[C@@H]1C	/	-10	/	-1
O=C1C=CC(n2cc(F)c(=O)[nH]c2=O)O1 (configuration not stated)	-1	1	/	36*
O=C1/C(=C/c2ccco2)SC(=S)N1CC1CCCO1 (configuration not stated)	26	1	32	61*
